Screening results: PubChem, several laboratories
GAA850 FXN act = frataxin GAA850 promoter activation; HEK293 lucGAA850 FXN promoter luciferase reporter, 24 h; percent of 10 µM SAHA response; 360,000 compounds, 0.56% hits; activation, % at 6 µM; AID 540364;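 active = activation above the average of all compounds screened plus 3 SD, cutoff fixed separately per campaign, cut at about 7.5% in these data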;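 note: 0% = DMSO wells and 100% = 10 µM SAHA wells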
EWS-Fli block = inhibitors of EWS/Fli oncoprotein transcriptional activity; A673 NR0B1-luciferase reporter, viability-normalised; inhibition, % at 12.6 µM; 350,000 compounds, 0.67% hits;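 active = mean inhibition of at least 50% after viability correction, with every replicate also passing that limit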;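 note: firefly luciferase signal divided by Alamar Blue viability fluorescence both relative to DMSO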
PAX8 reporter = inhibitors of PAX8 transcriptional activity in RMG-I cells. RMG-I TPO-luciferase reporter, SteadyGlo, 24 h. inhibition, % at 12.6 µM. 360,000 compounds, 1.2% hits. AID 652154;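 active = mean replicate inhibition at least 60% with every replicate also reaching 60%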;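 note: luciferase light reporting Pax8 driven TPO promoter activity; plate controls were median of neutral control wells for no effect and mitoxantrone controls for full effect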
HIV Env fusion = inhibitors of HIV Env-mediated cell fusion. HeLa-JRFL Env/CEM21 cell fusion, luciferase. inhibition, % at 12.3 µM. 360,000 compounds, 1.1% hits;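 active = mean replicate inhibition score of at least 50 and every replicate individually at or above 50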;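 note: 0% = plate neutral controls and 100% = maraviroc near 300 nM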
CFTR F508del cor = correctors of CFTR F508del function in bronchial epithelial cells. CFBE cells, YFP halide quenching; stimulated with forskolin plus potentiator P3; % fluorescence drop versus neutral controls. 350,000 compounds, 0.36% hits. AID 720511. activity (quench increase), % at 7.58 µM;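 active = mean added fluorescence quench of at least 8% versus neutral control, with both replicates also reaching 8%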;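 note: cells transiently co-express mutant CFTR-F508del with the halide-sensitive YFP; corrector assay measuring rescue of mutant channel to the surface after 24 h compound exposure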
* = called active by the depositor; i = inactive; ? = inconclusive; . = not tested or not shown; [ ] = remark or other dose. Only some compounds are listed: those with a hit (about 2.5% of all), similar ones and a draw of the others.

SMILES | GAA850 FXN act | EWS-Fli block | PAX8 reporter | HIV Env fusion | CFTR F508del cor
Cn1cccc1/C=C1\CCc2ccccc2C1=O | -1.9 | 55.3* | 31.3 | -24.4 | 0.2
Nc1nc(NCc2ccccc2)nc(NCCO)c1[N+](=O)[O-] | 6.4 | 7.8 | -11.5 | 63.2* | 1.1
C[C@H]1CN([C@@H](C)CO)C(=O)Cc2cc(NS(=O)(=O)c3ccc(F)cc3)ccc2O[C@@H]1CN(C)Cc1ccc(-c2ccccc2)cc1 | . | 1.8 | 16.9 | -19.0[16.7 µM] | 3.9
CC1(C(=O)NCc2cccc(C(F)(F)F)c2)CCN1Cc1ccc(-c2ccccc2)o1 (centres undefined) | 1.4 | 12.5 | 74.2* | ? | 1.7
CC(/C=N/NC(=O)NC1CCCCC1)=C\c1ccccc1 | 2.9 | -30.6 | -28.4 | -6.3 | -2.4
CC(=O)N1CCc2c(sc(NC(=O)c3ccc4c(c3)OCCO4)c2C#N)C1 | -3.4 | -20.3 | -33.2 | -99.5 | 10.5*
COC(=O)[C@]12CCCCC=C1N(CCC1=CCCCC1)C(=O)[C@H](CC(=O)NCc1ccc(OC)c(OC)c1)C2 | . | -1.3 | 9.9 | 80.3* | -3.9
C[C@H](CO)N1C[C@H](C)[C@H](CN(C)C(=O)Nc2cccc3ccccc23)OCCCC[C@H](C)Oc2ccc(N(C)C)cc2C1=O | . | 66.7* | -18.0 | 9.9[16.7 µM] | -3.7
CC(=O)N1CCc2c(sc(NC(=O)c3ccc([N+](=O)[O-])o3)c2C(N)=O)C1 | -0.6 | 42.0 | 86.6* | i | -2.8
Cc1ccc(NC(=O)c2ccc(OCC3CCCO3)cc2)nc1 (centres undefined) | 3.3 | -5.4 | -138.0 | -17.1 | 1.1
C[C@H](CO)N1C[C@H](C)[C@@H](CN(C)C(=O)c2cccc(F)c2)Oc2cc(-c3ccncc3)ccc2S1(=O)=O | . | 3.1 | -10.4 | -0.4[16.7 µM] | .
C[C@H](O)C#Cc1ccc2c(c1)O[C@H](CN(C)C(=O)CN(C)C)[C@H](C)CN([C@H](C)CO)S2(=O)=O | . | -5.6 | -2.7 | . | -0.9
O=C(c1cccc(Cl)c1)N1CCC(=O)N(C(COCc2cccc(Cl)c2)Cc2ccccc2)CC1 (centres undefined) | -0.6 | 26.2 | 23.2 | 59.6* | 5.1
CCS(=O)(=O)N[C@@H]1CC[C@@H](CC(=O)NC2Cc3ccccc3C2)O[C@@H]1CO | . | 3.5 | 13.0 | -1.7[16.7 µM] | 1.4
OCCCn1c(-c2ccccc2)csc1=Nc1ccccc1 | 1.9 | -11.5 | 6.4 | 23.6 | 4.2
COc1ccc(S(=O)(=O)Nc2ccc3c(c2)C(=O)N([C@@H](C)CO)C[C@@H](C)[C@H](CN(C)Cc2ccccc2)O3)cc1 | . | -1.8 | . | -0.4[16.7 µM] | 0.0
O=C(C1CCC1)N1CC(=O)N2[C@H](CO)[C@@H](c3ccc(C#CCc4ccccc4)cc3)[C@@H]2C1 | . | 3.1 | -3.7 | . | -2.3
O=c1oc(-c2ccc(O)c(O)c2)cc2cc(O)cc(O)c12 | 7.4 | ? | . | . | -1.0
CCCCCCN(C(=O)CCCCCN1C(=O)NC(c2ccc(-c3ccccc3)cc2)C(C(=O)OCc2ccccc2)=C1C)C(C(=O)NCCCC)c1ccccn1 (centres undefined) | . | 7.4 | 79.6* | 27.3 | 4.3
C[C@@H]1CN([C@H](C)CO)C(=O)c2cc(NS(C)(=O)=O)ccc2O[C@@H](C)CCCCO[C@@H]1CN(C)S(C)(=O)=O | . | -11.5 | 9.7 | 2.4[16.7 µM] | -2.5
C/C=C/c1ccc(OCCOCCNCc2ccccc2)c(OC)c1 | 5.9 | 9.8 | -4.1 | 89.4* | -2.5
C[C@H](CO)N1C[C@H](C)[C@H](CN(C)Cc2ccccc2)Oc2cc(-c3ccccc3)ccc2S1(=O)=O | . | 15.0 | . | 79.4*[16.7 µM] | 0.4
CC1(C)C(=O)C2(CCCCC2)C(=O)OC1c1cccn1-c1ccc([N+](=O)[O-])cc1 (centres undefined) | -0.5 | -0.5 | -7.5 | 72.1* | .
O=C(C[C@H]1C[C@H]2c3cc(NS(=O)(=O)c4ccc(F)cc4)ccc3O[C@H]2[C@@H](CO)O1)NCCc1ccccc1 | . | 5.8 | 9.5 | -8.4[16.7 µM] | -3.4
C[C@H]1CCCCO[C@@H](CN(C)Cc2ccc(Cl)c(Cl)c2)[C@@H](C)CN([C@@H](C)CO)C(=O)c2cc(NC(=O)Nc3ccc(C(F)(F)F)cc3)ccc2O1 | . | -0.7 | 83.3* | 50.8[16.7 µM] | 2.7
SMILES | GAA850 FXN act | EWS-Fli block | PAX8 reporter | HIV Env fusion | CFTR F508del cor
CCC(=O)N1[C@H](CNC(C)=O)[C@H](c2ccc(-c3cccc(F)c3)cc2)[C@@H]1CO | . | 1.1 | -2.1 | . | 3.3
C[C@@H]1CN([C@H](C)CO)C(=O)c2cccc(NC(=O)c3cnccn3)c2O[C@@H]1CN(C)S(=O)(=O)c1ccccc1 | . | 2.2 | -2.6 | 7.7[16.7 µM] | 1.3
COc1ccc([C@@H]2[C@@H]3C(=O)N(C(C)(C)C)C(=O)[C@@H]3[C@]3(Cc4ccc(Cl)cc4)C(=O)N(c4ccc(OC)cc4)C(=O)N23)cc1 | -0.2 | 4.1 | -13.3 | ? | -1.8
C[C@@H]1CN([C@@H](C)CO)C(=O)c2cc(NC(=O)NC3CCCCC3)ccc2O[C@@H](C)CCCCO[C@@H]1CN(C)C(=O)Cc1ccccc1 | . | 8.5 | 15.8 | 62.0*[16.7 µM] | 0.5
O=C(Nc1cccc(F)c1)N1CCCCN2[C@@H](CO)[C@@H](c3ccc(-c4ccccc4F)cc3)[C@@H]2C1 | . | 42.5 | 113.7* | . | -1.2
COc1ccc([Si](C)(C)[C@H]2[C@H](CCO)O[C@@]3(C(=O)N(Cc4ccccc4)c4ccc(NC(C)=O)cc43)[C@@H]2C)cc1 | . | 30.0 | 53.5 | -6.9[16.7 µM] | 3.2
C[C@@H]1CCCCO[C@@H](CN(C)S(C)(=O)=O)[C@@H](C)CN([C@H](C)CO)C(=O)c2cc(NC(=O)c3ccncc3)ccc2O1 | . | . | -9.2 | 18.0[16.7 µM] | -3.4
CC(C)CNc1nc(N)c([N+](=O)[O-])c(N2CCCCCC2)n1 | 3.3 | 6.0 | -0.1 | 23.7 | 0.1
Cc1ccc(S(=O)(=O)Nc2cccc3c2O[C@@H](CN(C)C(=O)NC(C)C)[C@@H](C)CN([C@@H](C)CO)C3=O)cc1 | . | -3.1 | -3.8 | . | 1.6
CCCCCCCn1c(NC(=O)CC)nc2ccccc21 | -2.9 | 40.5 | 49.4 | 72.2* | 3.9
CNC[C@@H]1Oc2ccc(NC(=O)NC(C)C)cc2C(=O)N([C@@H](C)CO)C[C@H]1C | . | -2.9 | 5.9 | -0.7[16.7 µM] | -1.3
NC1C=CC=C(C(=O)O)C1 (centres undefined) | 0.2 | -8.1 | -1.0 | 3.3 | -3.2
CCOc1ccc(C(=O)Nc2nnc(SCC(=O)NCC3CCCO3)s2)cc1 (centres undefined) | -1.1 | 64.8* | -10.3 | 14.2 | 1.6
C[C@H]1CN([C@@H](C)CO)C(=O)Cc2cc(NC(=O)NC3CCCCC3)ccc2O[C@@H]1CN(C)S(=O)(=O)c1ccc(Cl)cc1 | . | -5.8 | -3.8 | -0.4[16.7 µM] | -3.4
C[C@@H]1CN([C@H](C)CO)C(=O)c2c(c3ccccc3n2C)-c2ccccc2CO[C@H]1CN(C)Cc1cccc(C(F)(F)F)c1 | . | 20.5 | 2.8 | . | 0.5
C[C@H]1CN([C@@H](C)CO)C(=O)c2cc(NC(=O)C3CCCCC3)ccc2O[C@@H]1CN(C)Cc1ccc2c(c1)OCO2 | . | 5.1 | . | . | 0.3
Cc1ccc(S(=O)(=O)Nc2ccc3c(c2)C(=O)N([C@@H](C)CO)C[C@@H](C)[C@@H](CN(C)S(=O)(=O)c2ccc(C)cc2)OCCCC[C@@H](C)O3)cc1 | . | -0.3 | 66.5* | -67.0[16.7 µM] | -2.3
C[C@@H]1CN([C@H](C)CO)C(=O)c2c(c3ccccc3n2C)-c2ccccc2CO[C@H]1CN(C)Cc1ccc(Oc2ccccc2)cc1 | 1.2 | 6.4 | 84.5* | ? | -0.8
C[C@H]1CN([C@@H](C)CO)C(=O)c2c(c3ccccc3n2C)-c2ccccc2CO[C@@H]1CN(C)Cc1ccc(C(F)(F)F)cc1 | . | -3.3 | 64.5* | . | 3.9
O=C(CCl)Nc1cc(SCC(O)CO)cc([N+](=O)[O-])c1 (centres undefined) | -16.5 | 47.0 | 108.3* | -63.9 | -0.2
Cn1cc(/C=C(\C(=O)O)C(C(=O)O)=C2CCCCC2)c2ccccc21 | 1.5 | 8.0 | 94.9* | 15.6 | -1.6
